This is part of a sample that, as a whole, favours compounds with a hit. Of some 83,000 tested, about 20% had one in any assay.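 For each line, cells grew in 96-well plates with the test compound present at a single concentration for 48 hours.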 Values without a mark were called inactive. The source made the active and inactive calls. How the source made its calls: active means growth percent below 10; inactive means the rest.
What was measured:
Experiment in all cases: NCI-60 one-dose screen, 48 h (100 = growth as untreated, 0 = no growth, -100 = all killed)
[1] = tested on: NCI-H23 lung
[2] = tested on: NCI-H226 lung
[3] = tested on: NCI-H322M lung
[4] = tested on: HOP-62 NSCLC
[5] = tested on: NCI-H460 lung
[6] = tested on: HOP-92 NSCLC
[7] = tested on: NCI-H522 lung
[8] = tested on: A549/ATCC NSCLC
[9] = tested on: 786-0 renal
[10] = tested on: COLO 205 colon
[11] = tested on: DU-145 prostate
[12] = tested on: K-562 leukemia; details: 10 µM unless noted
[13] = tested on: MALME-3M melanoma
[14] = tested on: MDA-MB-231 breast
[15] = tested on: RXF 393 renal
[16] = tested on: SF-268 CNS
[17] = tested on: SF-295 CNS
[18] = tested on: SF-539 CNS
[19] = tested on: UACC-257 melanoma
[20] = tested on: M14 melanoma

Cc1[nH]nc2ccc3nc(-c4cn[nH]c4C(F)(F)F)c4c(c3c12)CCCC4
growth ([1]; 10 µM unless noted): -8.3% (active) | growth ([2]; 10 µM unless noted): -5.98% (active) | growth ([3]; 10 µM unless noted): 2.15% (active) | growth ([4]; 10 µM unless noted): 5.21% (active) | growth ([5]; 10 µM unless noted): 1.29% (active) | growth ([6]; 10 µM unless noted): -18.3% (active) | growth ([7]; 10 µM unless noted): -54% (active) | growth ([8]; 10 µM unless noted): -2.97% (active) | growth ([9]; 10 µM unless noted): -21.2% (active) | growth ([10]; 10 µM unless noted): -18.6% (active) | growth ([11]; 10 µM unless noted): 5.72% (active) | growth [12]: 14.9% | growth ([13]; 10 µM unless noted): -24% (active) | growth ([14]; 10 µM unless noted): -14.8% (active) | growth ([15]; 10 µM unless noted): -79.6% (active) | growth ([16]; 10 µM unless noted): 18% | growth ([17]; 10 µM unless noted): -12.9% (active) | growth ([18]; 10 µM unless noted): -67.2% (active) | growth ([19]; 10 µM unless noted): 17.8% | growth ([20]; 10 µM unless noted): 3.29% (active)

CC/C(=C(\c1ccc(O)cc1)c1ccc(OCCNC)cc1)c1ccccc1
growth ([1]; 1 µM): 98.9% | growth ([1]; 10 µM): 96.5% | growth ([2]; 1 µM): 85.9% | growth ([2]; 10 µM): 74.7% | growth ([3]; 1 µM): 100% | growth ([3]; 10 µM): 102% | growth ([4]; 1 µM): 97.8% | growth ([4]; 10 µM): 96.8% | growth ([5]; 1 µM): 118% | growth ([5]; 10 µM): 69.2% | growth ([6]; 1 µM): 80.2% | growth ([6]; 10 µM): 65.1% | growth ([7]; 1 µM): 87.9% | growth ([7]; 10 µM): 93% | growth ([8]; 1 µM): 93.9% | growth ([8]; 10 µM): 88.2% | growth ([9]; 1 µM): 89.7% | growth ([9]; 10 µM): 76.7% | growth ([10]; 1 µM): 116% | growth ([10]; 10 µM): 91% | growth ([11]; 1 µM): 103% | growth ([11]; 10 µM): 83.6% | growth ([13]; 1 µM): 88.6% | growth ([13]; 10 µM): 91% | growth ([14]; 1 µM): 96.3% | growth ([14]; 10 µM): 82.5% | growth ([15]; 1 µM): 103% | growth ([15]; 10 µM): 82.4% | growth ([16]; 1 µM): 104% | growth ([16]; 10 µM): 79.8% | growth ([17]; 1 µM): 99.6% | growth ([17]; 10 µM): 96.4% | growth ([18]; 1 µM): 93.6% | growth ([18]; 10 µM): 85.2% | growth ([19]; 1 µM): 95.3% | growth ([19]; 10 µM): 97.2% | growth ([20]; 1 µM): 107% | growth ([20]; 10 µM): -18.8% (active)

OC1CCC(Cn2c(C(F)(F)F)cc3c(Cl)ncnc32)CC1 (stereo not drawn)
growth ([1]; 10 µM unless noted): -26% (active) | growth ([2]; 10 µM unless noted): 64.4% | growth ([3]; 10 µM unless noted): -13.9% (active) | growth ([4]; 10 µM unless noted): 13.3% | growth ([5]; 10 µM unless noted): -43.6% (active) | growth ([6]; 10 µM unless noted): 78.2% | growth ([7]; 10 µM unless noted): -81.3% (active) | growth ([8]; 10 µM unless noted): 94% | growth ([9]; 10 µM unless noted): 92.7% | growth ([10]; 10 µM unless noted): 60.2% | growth ([11]; 10 µM unless noted): 10.5% | growth [12]: -3.95% (active) | growth ([13]; 10 µM unless noted): 79.3% | growth ([14]; 10 µM unless noted): 2.76% (active) | growth ([15]; 10 µM unless noted): 63.1% | growth ([16]; 10 µM unless noted): -36.4% (active) | growth ([17]; 10 µM unless noted): 75.6% | growth ([18]; 10 µM unless noted): 75.6% | growth ([19]; 10 µM unless noted): 9.12% (active) | growth ([20]; 10 µM unless noted): -44.1% (active)

O=C(NNC(=O)c1ccc(OCc2nc3ccc(Cl)cc3[nH]2)cc1)Nc1ccc(Cl)c(C(F)(F)F)c1
growth ([1]; 10 µM unless noted): 35.9% | growth ([2]; 10 µM unless noted): 64.1% | growth ([3]; 10 µM unless noted): 43.6% | growth ([4]; 10 µM unless noted): 68.4% | growth ([5]; 10 µM unless noted): 38.1% | growth ([6]; 10 µM unless noted): -1.57% (active) | growth ([7]; 10 µM unless noted): 49% | growth ([8]; 10 µM unless noted): 57.1% | growth ([9]; 10 µM unless noted): 70.1% | growth ([10]; 10 µM unless noted): 85.6% | growth ([11]; 10 µM unless noted): 65.7% | growth [12]: 39.1% | growth ([13]; 10 µM unless noted): 45.7% | growth ([14]; 10 µM unless noted): 17.4% | growth ([15]; 10 µM unless noted): 67.3% | growth ([16]; 10 µM unless noted): 78.2% | growth ([17]; 10 µM unless noted): 84.9% | growth ([18]; 10 µM unless noted): 39.3% | growth ([19]; 10 µM unless noted): 73% | growth ([20]; 10 µM unless noted): 79.2%

COc1cc(NC(=O)C(C)C)ccc1C(=O)NC(=S)Nc1ccc(S(N)(=O)=O)cc1
growth ([1]; 10 µM unless noted): 102% | growth ([2]; 10 µM unless noted): 115% | growth ([3]; 10 µM unless noted): 99.7% | growth ([4]; 10 µM unless noted): 91.6% | growth ([5]; 10 µM unless noted): 107% | growth ([6]; 10 µM unless noted): 78% | growth ([7]; 10 µM unless noted): 76.3% | growth ([8]; 10 µM unless noted): 106% | growth ([9]; 10 µM unless noted): 79.6% | growth ([10]; 10 µM unless noted): 118% | growth ([11]; 10 µM unless noted): 106% | growth [12]: 108% | growth ([13]; 10 µM unless noted): 94.4% | growth ([14]; 10 µM unless noted): 93.1% | growth ([15]; 10 µM unless noted): 88.7% | growth ([16]; 10 µM unless noted): 80.8% | growth ([17]; 10 µM unless noted): 84.2% | growth ([18]; 10 µM unless noted): 88.9% | growth ([19]; 10 µM unless noted): 101% | growth ([20]; 10 µM unless noted): 106%

COc1sc(/C=N/NC(=O)c2[nH]c3ccc(Br)cc3c2-c2ccccc2)cc1Cl
growth ([1]; 10 µM unless noted): -41.9% (active) | growth ([2]; 10 µM unless noted): -17.8% (active) | growth ([3]; 10 µM unless noted): 13.3% | growth ([4]; 10 µM unless noted): -27% (active) | growth ([5]; 10 µM unless noted): 1.26% (active) | growth ([6]; 10 µM unless noted): -7.87% (active) | growth ([7]; 10 µM unless noted): -39% (active) | growth ([8]; 10 µM unless noted): -20.2% (active) | growth ([9]; 10 µM unless noted): -49.8% (active) | growth ([10]; 10 µM unless noted): -60.9% (active) | growth ([11]; 10 µM unless noted): -63.2% (active) | growth [12]: 9.98% (active) | growth ([13]; 10 µM unless noted): 18.1% | growth ([14]; 10 µM unless noted): -68% (active) | growth ([15]; 10 µM unless noted): -25.7% (active) | growth ([16]; 10 µM unless noted): -17.2% (active) | growth ([17]; 10 µM unless noted): -40.6% (active) | growth ([18]; 10 µM unless noted): -85.3% (active) | growth ([19]; 10 µM unless noted): 29% | growth ([20]; 10 µM unless noted): -3.6% (active)

Reference: PubChem BioAssay (NCI)
